Screens: PubChem BioAssay, National Center for Advancing Translational Sciences (NCATS)
uPA surface inh = cell surface uPA generation inhibition; cell surface uPA generation assay, qHTS; Potency, µM (highest dose often 38.3 µM), most hits filed as inhibitors; 330,000 compounds, 0.31% hits; AID 540303; active means well fitted inhibition curve with a large enough effect; inconclusive means small, poorly fitted or top-dose-only effect; inactive means no such curve, though single readings can be large or run the other way; tested in mouse RAW 264.7 cells; further: nearly all actives have a fitted effect of over 55% in size
TRPV1 potentiator = potentiators of human vanilloid receptor 1 (TRPV1); potentiation, % at 8.33 µM; Q8NER1; TRPV1-expressing cells, Fluo-8 calcium influx, capsaicin EC20 potentiation; AID 540277; 320,000 compounds, 0.02% hits; in the data active means potentiation above about 80%; inconclusive means between about 30% and that limit
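TRPV1-expressing cells were cultured overnight at 35.5C and loaded with Fluo-8 calcium dye for 40 to 90 min at room temperature. After a 10 s baseline, compound was added and calcium influx was read kinetically for 3 min (ex 480/em 520 nm).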
VP16 counter = inhibits Gal4-VP16 luciferase reporter, ROR gamma counter-screen | Drosophila S2 Gal4-VP16 UAS-luciferase, luminescence, 20 h | Potency, µM (doses to about 53.6 µM), actives largely listed as inhibitors | 310,000 compounds, 3.5% hits;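 further: Gal4-VP16 expression switched on by copper sulfate through the metallothionein promoter; nearly all actives have a fitted effect of over 50% in size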
RORg inh = inhibitors of mouse ROR gamma transcriptional activity; AID 2551; P51450; 310,000 compounds, 5.4% hits; Potency, µM (top dose mostly 53.6 µM), most hits filed as inhibitors; Drosophila S2 Gal4-RORgamma UAS-luciferase reporter, 20 h; further: nearly all actives have a fitted effect of over 60% in size
Target sequence (P51450 whole entry, looked up, the tested form may be a part): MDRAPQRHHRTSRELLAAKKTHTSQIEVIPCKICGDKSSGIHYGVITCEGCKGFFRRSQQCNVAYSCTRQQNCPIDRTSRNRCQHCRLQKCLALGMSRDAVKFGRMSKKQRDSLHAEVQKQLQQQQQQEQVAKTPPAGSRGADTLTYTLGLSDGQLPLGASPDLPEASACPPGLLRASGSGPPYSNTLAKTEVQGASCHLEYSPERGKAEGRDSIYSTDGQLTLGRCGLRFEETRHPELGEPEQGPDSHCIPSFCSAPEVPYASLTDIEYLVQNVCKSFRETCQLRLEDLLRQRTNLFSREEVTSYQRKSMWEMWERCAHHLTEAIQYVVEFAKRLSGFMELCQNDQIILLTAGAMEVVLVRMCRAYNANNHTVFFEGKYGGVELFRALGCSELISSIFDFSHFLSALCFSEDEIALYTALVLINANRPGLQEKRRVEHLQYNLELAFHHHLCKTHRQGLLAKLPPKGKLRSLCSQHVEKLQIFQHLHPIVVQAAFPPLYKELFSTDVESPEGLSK
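Luciferase reporter read in Schneider cells carrying Gal4-RORγ (mouse) and UAS-Photinus luciferase; cells given compound 1 h before 700 uM copper sulfate induction, then incubated 20 h at ambient temperature.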
TRPV1 agonist = human TRPV1 agonism | Q8NER1 | TRPV1-expressing cells, Fluo-8 calcium influx, agonist mode | activation, % at 8.33 µM | 320,000 compounds, 0.19% hits | AID 540275; in the data active means activation above about 80%; inconclusive means between about 30% and that limit
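Cells expressing TRPV1 were dye-loaded with Fluo-8 and read kinetically: 10 s baseline, 3 min after compound (agonist portion), then 2 min after EC20 capsaicin (allosteric enhancer portion). Calcium-bound dye fluorescence at 480/520 nm.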
Each line names hits and unclear results; the compound was inactive in the other large screens. This is a sample that favours compounds with a hit; in the whole collection about 5.8% have one here. Unless noted, the call rests on the fitted dose curve; in most records, active means well fitted curve in the direction sought with a large enough effect; inconclusive means small, poorly fitted or top-dose-only effect, or another doubt; inactive means no such curve, though single readings can be large; an effect the other way counts as inactive or inconclusive.

COCc1cc(OC)nc(-c2csc(C)n2)n1	RORg inh 11µM (no result: TRPV1 potentiator, TRPV1 agonist)
O=[N+]([O-])c1ccc(Cl)c(/C=N/NC(=S)Nc2ccccc2)c1	VP16 counter 2.2µM, RORg inh 0.35µM (no result: uPA surface inh, TRPV1 potentiator, TRPV1 agonist)
Fc1ccccc1CN1CCCN(C(=S)Nc2cccc(Cl)c2)C1	VP16 counter inconclusive, RORg inh 7.08µM
COCCNc1nnc(SCC(=O)Nc2sc3c(c2C(=O)c2ccccc2)CCCC3)s1	VP16 counter inconclusive, RORg inh 15.8µM
CCOC(=O)c1cnc(Nc2nc3ccccc3o2)nc1CSC(=S)N(CC)CC	VP16 counter 0.562µM, RORg inh 0.562µM
O=C(CNC(=O)c1ccco1)N/N=C/c1ccc(O)cc1O	RORg inh inconclusive
Cc1nc2cc(Nc3nnc(-c4ccccc4)c4ccccc34)ccc2n1C	uPA surface inh inconclusive, VP16 counter 6.3µM, RORg inh 7.1µM
Cc1ccc(N2CN(Cc3ccco3)CNC2=S)c(C)c1	none
Cc1nc2sc(C(N)=O)c(N)c2c2c1CCCC2	RORg inh 5.6µM
Cc1ccc(Cn2c(SCC(=O)N(C)C3CCS(=O)(=O)C3)nc3ccccc3c2=O)cc1 (stereo unspecified)	none (no result: VP16 counter, RORg inh)
O=C(Nc1nnc(-c2ccc(Cl)s2)o1)C1CCCCC1	none (no result: TRPV1 potentiator, VP16 counter, RORg inh, TRPV1 agonist)
COc1cccc(/C=N/NC(=O)CSc2cccc3cccnc23)c1	uPA surface inh inconclusive, VP16 counter inconclusive, RORg inh 8.91µM
CC1CC=CC2C1C(=O)N(Cc1ccccc1)C2c1cccc([N+](=O)[O-])c1 (stereo unspecified)	RORg inh inconclusive (no result: uPA surface inh, TRPV1 potentiator, TRPV1 agonist)
CC(C)(CNC(=O)c1cccc(F)c1)CNC(=O)c1cccc(F)c1	none (no result: TRPV1 potentiator, VP16 counter, RORg inh, TRPV1 agonist)
CC1CCN(C(=S)NC(=O)c2cccs2)CC1	VP16 counter 0.89µM, RORg inh 0.25µM
CCN1CN(CCc2ccccc2)CNC1=S	VP16 counter inconclusive, RORg inh 13µM
Cc1ccc(NS(=O)(=O)c2cccc(C(=O)NCCCn3ccnc3)c2)cc1	none (no result: VP16 counter, RORg inh)
COc1cccc(-c2nc(-c3cccs3)no2)c1	VP16 counter inconclusive, RORg inh 12.6µM
COc1cccc(OCc2cc(C(=O)N3CCC(c4ccncc4)CC3)no2)c1	VP16 counter inconclusive, TRPV1 agonist inconclusive
O=C(NC(=S)NCC1CCCO1)c1ccco1 (stereo unspecified)	none
Cc1ccc(O)c(NC(=S)NC(=O)Cc2ccc(Cl)cc2)c1	VP16 counter 11µM, RORg inh 13µM
COc1cccc(/C=C2\SC(=S)N(CCCC(=O)N3CCCC3)C2=O)c1	RORg inh 2.5µM
CC(NC(=O)COC(=O)CCc1nc2ccccc2c(=O)[nH]1)c1ccccc1 (stereo unspecified)	none
O=C(Nc1nc(-c2cc3ccccc3o2)cs1)c1ccc(S(=O)(=O)N2CCCC2)cc1	VP16 counter 7.94µM, RORg inh inconclusive
CCOC(=O)CSc1ccc(-c2nc3cc(C)c(C)cc3[nH]2)cn1	VP16 counter inconclusive, RORg inh 17.8µM, TRPV1 agonist inconclusive
CCOC(=O)N1CCN(C(=O)CCn2c(=S)[nH]c3cc(OCC)c(OCC)cc3c2=O)CC1	none (no result: uPA surface inh)
CCOC(=O)C1CCN(S(=O)(=O)c2cc(Br)cc3c2N(C(=O)C2CC2)CC3)CC1	VP16 counter inconclusive
O=C(Nc1nccs1)c1ccc(Cl)cc1[N+](=O)[O-]	VP16 counter inconclusive, RORg inh 10µM
O=C(O)CCn1cc(/C=C/C(=O)c2ccc(Cl)cc2)c(-c2ccc(Br)cc2)n1	VP16 counter inconclusive, RORg inh 7.1µM
Cc1cc(C(=O)NNS(=O)(=O)c2cc(C(=O)O)ccc2Cl)c(C)n1-c1ccccc1	none (no result: VP16 counter, RORg inh)
COc1ccc(/C=N/NC(=O)CCSc2nc3ccccc3s2)cc1OC	uPA surface inh inconclusive
CS(=O)(=O)c1ccc(Cl)c(NC(=O)CCN2C(=O)NC3(CCCC3)C2=O)c1	none (no result: TRPV1 potentiator, VP16 counter, RORg inh, TRPV1 agonist)
Cc1noc(C)c1CSc1nc2sc(C)c(C)c2c(=O)n1-c1ccccc1	TRPV1 agonist inconclusive
O=C(Nc1nccs1)c1ccc(Cl)c([N+](=O)[O-])c1	uPA surface inh inconclusive, VP16 counter 4.5µM, RORg inh 6.3µM
COc1cccc(NC(=O)CCN2C(=O)c3ccccc3Sc3ncccc32)c1	none
CCC1C/C(=C\c2cccnc2)C(=O)/C(=C/c2cccnc2)C1 (stereo unspecified)	VP16 counter 1.78µM, RORg inh 5.62µM
O=C1C=C(N2CCOCC2)c2ccccc2C1=O	VP16 counter 3.2µM, RORg inh 4µM
Cc1ccc2c(Cl)cc(Cl)c(OCC(=O)Nc3ccc(C)c(S(=O)(=O)N(C)C)c3)c2n1	VP16 counter 7.1µM, RORg inh 7.1µM (no result: uPA surface inh)
Cc1cccc(NC2=C(NC(=O)c3ccccc3)C(=O)c3ccccc3C2=O)c1	VP16 counter inconclusive, RORg inh inconclusive
O=C(Nc1nccs1)c1ccc([N+](=O)[O-])cc1Cl	VP16 counter inconclusive, RORg inh 11µM
O=C(/C=C/c1ccccc1[N+](=O)[O-])NCc1ccncc1	none
Cc1ccc(C(c2c(C)n(C)n(-c3ccccc3)c2=O)c2c(C)n(C)n(-c3ccccc3)c2=O)s1	VP16 counter 7.1µM, RORg inh 4.5µM
CCC(=O)N1CCN(c2ccc(Cl)cc2NC(=S)NC(=O)c2ccco2)CC1	none (no result: TRPV1 potentiator, VP16 counter, RORg inh, TRPV1 agonist)
COc1ccc(CNC(=O)CCCSc2ccccc2)cc1	TRPV1 agonist inconclusive
O=C(O)c1ccc(N=Nc2c(O)ccc3ncccc23)cc1	uPA surface inh inconclusive, VP16 counter 3.16µM, RORg inh 1.12µM
Cc1ccc2nc(Nc3nc(-c4ccccc4)cc(=O)[nH]3)nc(C)c2c1	VP16 counter 13µM, RORg inh inconclusive
CSc1ccc(S(=O)(=O)Nc2ccc(OCC(=O)N3CCOCC3)cc2)cc1	TRPV1 potentiator inconclusive
CC(C)C[C@@H](CC(=O)N[C@@H](CCC(=O)O)CC(=O)O)NC(=O)[C@@H]1CCCC[C@H]1NC(=O)C[C@@H](NC(=O)C[C@H](CO)NC(=O)[C@@H]1CNCC[C@H]1N)C(C)C	none (no result: uPA surface inh, TRPV1 potentiator, TRPV1 agonist)
CCc1ccccc1NC(=S)NC1CC2CCC(C1)N2Cc1ccco1 (stereo unspecified)	RORg inh inconclusive
CCOC(=O)c1[nH]cnc1C(=O)Nc1ccc(Cl)cc1	RORg inh inconclusive
C/C(=N\NC(=O)c1nc2ccccn2c1C)c1ccco1	none (no result: uPA surface inh)
CSc1nc(O)c(C(c2ccc(F)cc2)c2c(O)nc(SC)[nH]c2=O)c(=O)[nH]1	none (no result: TRPV1 potentiator, VP16 counter, RORg inh, TRPV1 agonist)
CN1CCN(c2ncc3nc(-c4cn(C)c5ccccc45)c(=O)n(CCC#N)c3n2)CC1	VP16 counter inconclusive (no result: uPA surface inh, TRPV1 potentiator, TRPV1 agonist)
Nc1nn2c(C(F)(F)F)cc(=O)[nH]c2c1N=Nc1cccc(F)c1	RORg inh 10µM
O=C(COC(=O)C1C2CC3OC(=O)C1C3C2)Nc1ccc(Br)cc1 (stereo unspecified)	none
CCCCN=C1NN=C(c2cc3ccccc3o2)CS1	VP16 counter inconclusive, RORg inh inconclusive
